# Source: PubChem BioAssay AID2620 (National Center for Advancing Translational Sciences (NCATS), 2010)
# Records with an inconclusive call do not appear. Unmarked numbers belong to inactive results. The source made the active and inactive calls. Calls follow the shape of the dose curve; as a rule, active = well fitted curve in the direction sought with a large enough effect; inconclusive = small, poorly fitted or top-dose-only effect, or another doubt; inactive = no such curve, though single readings can be large or run the other way.
# Biological target: Pyruvate kinase PKM (Homo sapiens) (UniProt P14618)
# Assay: Secondary LDH Assay for Activators of Human Pyruvate Kinase M1 Isoform: for Probe SAR; also: % of control where 0% means no effect
# Conditions: purified hPK-M1, LDH-coupled NADH fluorescence kinetic; series mostly up to 58.2 µM; activity change, negative = inhibition: at the top concentration
# Procedure, shortened: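 Kinetic LDH-coupled read: initial rates from NADH fluorescence loss over 3-6 min, normalized to uninhibited controls. Final conditions 10 nM hPK-M1, 1 uM LDH, PEP 0.1 mM, ADP 4.0 mM, NADH 0.2 mM in Tris-Cl pH 8.0 with KCl and MgCl2.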
# Pyruvate kinase PKM (Homo sapiens), sequence (P14618 whole entry, looked up, canonical isoform): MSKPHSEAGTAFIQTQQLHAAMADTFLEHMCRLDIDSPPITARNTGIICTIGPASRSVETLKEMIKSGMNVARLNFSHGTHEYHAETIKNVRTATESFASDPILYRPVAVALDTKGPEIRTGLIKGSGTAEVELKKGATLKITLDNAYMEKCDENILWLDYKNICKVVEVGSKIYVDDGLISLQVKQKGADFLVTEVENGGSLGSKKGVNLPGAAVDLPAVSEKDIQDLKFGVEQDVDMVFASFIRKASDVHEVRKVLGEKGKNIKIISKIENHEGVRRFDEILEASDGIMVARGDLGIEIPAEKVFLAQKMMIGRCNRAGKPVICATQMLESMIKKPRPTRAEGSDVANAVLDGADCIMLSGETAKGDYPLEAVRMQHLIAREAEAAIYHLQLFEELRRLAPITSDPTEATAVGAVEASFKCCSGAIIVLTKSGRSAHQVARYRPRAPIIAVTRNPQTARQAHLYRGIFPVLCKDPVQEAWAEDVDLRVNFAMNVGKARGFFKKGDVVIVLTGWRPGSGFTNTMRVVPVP
SMILES,"activity change, negative = inhibition [%]",outcome
Cc1ccc(NS(=O)(=O)c2cccc(Cl)c2)cc1C,4.63,
O=C1CCc2cc(S(=O)(=O)Nc3cccc4ccccc34)ccc2N1,8.49,
Cc1ccc(C)c(OC2=NS(=O)(=O)c3ccccc32)c1,-2.31,
CN=c1nc(-c2ccccc2)n(-c2ccccc2)s1,7.26,
Cc1cc2c(s1)c1cnn(Cc3ccccc3F)c(=O)c1n2C,,inactive
Cc1ccc(NS(=O)(=O)c2cc3c(cc2-c2ccccc2)NC(=O)CO3)cc1C,-1.77,
COc1ccccc1NS(=O)(=O)c1ccc2c(c1)CCC(=O)N2,3.42,
O=C1c2ccccc2C(=O)N1Cc1ccccc1,-1.98,
O=C1CCc2cc([S+](=O)([O-])Nc3ccc(N[S+](=O)([O-])c4ccc5c(c4)CCC(=O)N5)cc3)ccc2N1,-2.5,
CC(=O)N1CCCc2cc(S(=O)(=O)Nc3ccc(C)c(C)c3)ccc21,3.31,
O=C1CCc2cc(S(=O)(=O)Nc3ccc4ccccc4c3)ccc2N1,7.62,
O=C1c2ccccc2C(=O)N1c1cccc(Cl)c1,-4.02,
O=C1c2ccccc2C(=O)N1c1ccc2ncccc2c1,-2.45,
O=C1CCc2cc(S(=O)(=O)Nc3ccc(Cl)cc3)ccc2N1,-4.92,
Cc1ccc(NS(=O)(=O)c2ccc3c(c2)CCCC(=O)N3)cc1C,7.88,
Cc1ccc(-c2nc3cnccn3c2Nc2ccc(C(C)C)cc2)o1,12.3,
O=C1c2ccccc2C(=O)N1c1ccncc1,10.2,
O=C1CCc2cc(S(=O)(=O)Nc3cccc(Cl)c3)ccc2N1,-3.53,
O=C1CCc2cc(S(=O)(=O)Nc3ccc4ncccc4c3)ccc2N1,-3.94,
Cc1ccc(-c2nc3ccc(Cl)cn3c2Nc2ccccc2)o1,8.02,
N#Cc1cccc(NS(=O)(=O)c2ccc3c(c2)CCC(=O)N3)c1,-1.28,
Cc1ccc(OC2=NS(=O)(=O)c3ccccc32)cc1,0.776,
O=C1CCc2cc(S(=O)(=O)Nc3cccc(Br)c3)ccc2N1,-0.337,
O=C1c2ccccc2C(=O)N1Cc1cccnc1,-1.54,
O=C1c2ccccc2C(=O)N1c1ccccc1O,2.14,
Cc1ccc(NS(=O)(=O)c2ccc3c(c2)CCC(=O)N3)cc1F,0.152,
O=C1CCc2cc(S(=O)(=O)Nc3ccccc3-c3ccccc3)ccc2N1,6.2,
O=C1c2ccccc2C(=O)N1c1cccc2cccnc12,-3.81,
Cc1ccc(Cl)cc1NS(=O)(=O)c1cc2c(cc1Cl)CCC(=O)N2,4.27,
O=C1c2ccccc2C(=O)N1c1cccc2ncccc12,-3.84,
